# A selection: hits, their analogues and other compounds. The true share with any hit is near 14%.
# Lassa entry inh: Lassa virus entry inhibition | Lassa virus pseudotype entry inhibition, cell reporter | Potency, µM (series often up to 37.9 µM), hits mostly inhibitors | 300,000 compounds, 1.2% hits; calls by dose curve; tested in HEK293 cells; also: nearly all actives have a fitted effect of over 50% in size
# Pf growth 96h: P. falciparum growth inhibition at 96 hours; AID 504834; P. falciparum luciferase reporter growth, 96 h; Potency, µM (series often up to 28.7 µM), hits mostly inhibitors; 320,000 compounds, 6.9% hits
#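 Erythrocytes infected with luciferase-expressing P. falciparum were dispensed at 2% hematocrit and 0.05% parasitemia (final), then incubated with compounds 96 hours at 37 C in 5% CO2. Luminescence after detection reagent addition reported growth.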
# Marburg entry inh: Marburg virus entry inhibition. Marburg virus pseudotyped entry inhibition, cell reporter. Potency, µM (titrated, usually from 37.8 µM), hits mostly inhibitors. 300,000 compounds, 1.8% hits; calls by dose curve; tested in HEK293 cells
# HCMV antiviral: blocks human cytomegalovirus replication. HFF cells, HCMV-luciferase reporter, 72 h; active compounds read low. activity change, negative = inhibition, % at 57.5 µM. 410,000 compounds, 4.5% hits; in the data active = activity change below about -60%; inconclusive = no clear call, values can overlap the other calls; inactive = above about -39%
#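 Luciferase read-out from HCMV-luciferase-infected HFFs (MOI 1 PFU/cell) 72 h post infection at 37C; compounds added after 16 h cell attachment; activity normalized between buffer-only basal and Salinomycin (10uM) inhibitor controls.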
# HCV inh: inhibitors of hepatitis C virus infection; Huh7.5.1 HCVcc-Cre infection, luciferase reporter, 44 h; Potency, µM (doses to about 41.8 µM), actives largely listed as inhibitors; 340,000 compounds, 3.4% hits
#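 Luciferase read-out (15 sec integration) after a 15 min room-temperature substrate step quantifies HCVcc-Cre infection. Cells, 1,000 per well, had compound added 4 h post-plating, then virus at ~0.5 moi, and were cultured 44 h.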
# Pf growth 48h: P. falciparum growth inhibition at 48 hours (one generation); P. falciparum luciferase growth in erythrocytes, 48 h; Potency, µM (titrated, usually from 28.7 µM), most hits filed as inhibitors; 310,000 compounds, 5.9% hits; AID 504832
#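 Erythrocytes infected with P. falciparum carrying an integrated firefly luciferase reporter (2% hematocrit, 0.1% parasitemia final) were exposed to compounds in RPMI 1640 with 0.5% Albumax at 37 C, 5% CO2. Growth inhibition was scored as reduced luminescence.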
# A number is an active result; – = inactive; ? = inconclusive; · = no result given; ! = not active in a repeat. Unless noted, calls follow the shape of the dose curve; as a rule, active = well fitted inhibition curve with a large enough effect; inconclusive = small, poorly fitted or top-dose-only effect, or another doubt; inactive = no such curve, though single readings can be large or run the other way.
SMILES,Lassa entry inh,Pf growth 96h,Marburg entry inh,HCMV antiviral,HCV inh,Pf growth 48h
CC1=C(C(=O)NC2CCCc3c2cnn3-c2cccc(C)c2C)OCCO1 (centres undefined),?,–,?,-79,3.5µM,?
CC(=O)c1ccc(NC(=S)Nc2cccc3ccccc23)cc1,·,–,·,–,–,–
CC[C@H](C)[C@@H](C(=O)NCCCCCCCCCCC(=O)N1CCN(C(=O)OC(C)(C)C)CC1)n1cc(CCCCCNC(=O)OC(C)(C)C)nn1,·,1µM,·,-69,?,1.5µM
O=c1c2ccccc2nc2n1C(CSCc1ccc(Cl)cc1)CS2 (centres undefined),–,?,?,?,10µM,?
CCOc1ccc(Nc2nc(N)nc(CCl)n2)cc1,?,?,?,-96,0.56µM,?
COc1cc2c(c(OC)c1OC)[C@@]1(c3ccccc3)CCCCC[C@H]1[C@@H]2NC(=O)C(F)(F)F,–,·,–,·,·,·
CCn1cc(CN2CCC(C(=O)Nc3cccc(-c4cccc(OC)c4)c3)CC2)cn1,–,–,–,–,–,–
CCOc1ccc(C(C)=O)cc1CN1C(=O)NC2(CCCCCCC2)C1=O,–,?,?,–,–,11.7µM
CC1CCN(S(=O)(=O)c2ccc(C(=O)Nc3ccccc3-c3nc4ccccc4[nH]3)cc2)CC1,?,7.4µM,–,–,?,4.1µM
Cc1cc(N2CCN(C)CC2)nc2ccc(NC(=O)CCC(=O)N3CCN(c4ccc([N+](=O)[O-])cc4)CC3)cc12,–,–,?,-63.9,11.2µM,5.22µM
CN1[C@@H]2CC(OC(=O)[C@@H](CO)c3ccccc3)C[C@@H]1[C@H]1O[C@H]12 (some centres undefined),·,?,·,·,·,–
CCOC(=O)C1=NNC(C(=O)c2ccccc2)C1c1ccc(Cl)cc1 (centres undefined),–,–,?,–,?,–
O=C(Cc1cccs1)Nc1cc(S(=O)(=O)N2CCCCC2)ccc1Cl,·,?,·,–,–,?
Cc1cc2oc(C(=O)Nc3ccc(S(=O)(=O)N(C)Cc4ccccc4)cc3)cc(=O)c2cc1C,–,·,–,–,·,·
O=S(=O)(c1ccc(SCc2ccccc2)nc1)N1CCCC1,·,–,·,–,?,–
O=C(CCN1CCCO1)NC1CCCc2c1cnn2-c1ccccc1F (centres undefined),·,?,·,–,–,–
CCc1cc(=O)oc2cc(C)cc(OC(C)C(=O)NC3CCN(Cc4ccccc4)CC3)c12 (centres undefined),–,?,?,–,12.6µM,?
CCc1nc2c(OCc3ccc(F)cc3)cccn2c1N(C)C(=O)CC(C)C,·,·,·,–,·,·
CN(CC(=O)Nc1ccc(Br)cc1)S(=O)(=O)c1cccc2nsnc12,–,·,–,–,·,·
COc1ccc(/C=C2/Sc3ccc(C(=O)NCCCN4CCOCC4)cc3NC2=O)cc1OC,–,?,?,–,7.9µM,?
CN(C)C(=S)SSC(=S)N(C)C,·,0.76µM,·,-99,–,0.85µM
N#Cc1nccnc1S(=O)(=O)c1cccs1,–,–,–,-97,–,–
Nc1ccc(-c2nc3ncccc3o2)cc1,·,?,·,?,–,–
O=C(C(=O)N1CCN(c2ccncc2)CC1)c1cccc(Br)c1,·,·,·,–,·,·
COc1cccc(C(=O)Nc2cccc(NC(=O)c3cccs3)c2)c1,·,?,·,–,?,–
SMILES,Lassa entry inh,Pf growth 96h,Marburg entry inh,HCMV antiviral,HCV inh,Pf growth 48h
CCOC(=O)C1CCCN(c2c(NCCN(CC)c3ccccc3)c(=O)c2=O)C1 (centres undefined),·,–,·,–,–,10µM
NC(=O)c1ccccc1NC(=O)CS(=O)(=O)Cc1ccccc1,–,9.28µM,–,–,–,–
COc1ccccc1N1CCN(C(=O)c2cnn(C(C)(C)C)c2C2CCN(C(=O)OC(C)(C)C)CC2)CC1,?,·,·,–,·,·
CC(C)(C)OC(=O)CNC(=O)c1nc[nH]c1C(=O)N1CCN(C(=O)OC(C)(C)C)CC1,·,–,·,–,–,–
CCOC(=O)c1cc2c(=O)n3cccc(C)c3nc2n(Cc2ccco2)c1=NC(=O)c1ccccc1,–,11.7µM,–,?,?,?
CCOC(=O)c1cccc(-[n+]2c(-c3ccccc3)cc(-c3ccccc3)cc2-c2ccccc2)c1,·,0.59µM,·,-99,?,1.9µM
Oc1ccc(/C=N/Nc2ccc(C(F)(F)F)cn2)cc1,–,–,?,–,?,–
CCN(Cc1ccccc1)Cc1c(O)ccc2c(=O)c(-c3ccc(Cl)cc3)coc12,?,·,–,–,·,·
CCOc1cc(Br)c(COc2ccc(C)nc2[N+](=O)[O-])cc1OCC,?,?,?,-90,8.9µM,?
COCCn1c(C)cc(/C=N/NC(=O)c2cc3ccccc3cc2O)c1C,–,9.28µM,–,·,?,3.7µM

# Screens (PubChem BioAssay)
